High-throughput results (PubChem)
TRAIL sens C8 = caspase-8 TRAIL sensitization | NB7+C8 cells + TRAIL, ATPlite viability luminescence | inhibition (viability loss, TRAIL sensitization), % at 10 µM | 360,000 tested, 1% active;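 active = compounds causing at least 50% loss of cell viability in the single-dose screen, relative to plate controls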
KKLEB cytotox = counter-screen for CF NF-kB inhibitors: cytotoxicity. 360,000 tested, 0.36% active. KKLEB CF airway cells viability, ATPlite luminescence, overnight; stronger effect = lower value; cells stimulated with P. aeruginosa culture filtrate. activity change (cytotoxicity), % at 5 µM. AID 602141;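 active = corrected activity change at or below -50% at 5 µM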
CF NFkB block = blocks PAF-induced NF-kB reporter in cystic fibrosis cells. 360,000 tested, 0.86% active. inhibition, % at 5 µM. AID 588850. KKLEB NF-kB-GFP reporter, GFP fluorescence overnight;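 active = at least 50% inhibition at 5 µM, scaled per plate between neutral and stimulator controls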;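 also: PAF is a Pseudomonas aeruginosa culture filtrate used as stimulus; plate controls were PAF-stimulated DMSO wells for no effect and unstimulated DMSO wells for full effect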
iPSC survival up = enhancers of human iPSC single-cell survival; hiPSC single-cell survival, ATPlite luminescence; 100% = ROCK inhibitor wells, 0% = DMSO; AID 602274; survival enhancement, % at 20 µM; 360,000 tested, 0.044% active; in the data active = survival enhancement above about 18%;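 also: cells exposed to compounds for 16 hours before the ATP read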
HIF-2a inh = HIF-2a inhibition; 786-0 RCC cells HIF-2a reporter, luciferase luminescence, overnight; inhibition, % at 18.8 µM; 360,000 tested, 0.72% active;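 active = inhibition of the luminescence signal of 40% or more relative to plate controls, in a single-dose primary screen at 18.75 µM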
PPC-1+TRAIL kill = compounds killing PPC-1 cancer cells with TRAIL present (potentiator screen, no TRAIL-free arm); PPC-1 cells + TRAIL, ATPLite viability luminescence; cell killing (% activity), % at 4 µM or 5 µM; 220,000 tested, 0.41% active; AID 1443;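 active = cell killing above 50% in the first pass at 4 µM, then a duplicate retest at 5 µM averaging 50% or more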;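 also: plate controls were cells with TRAIL plus DMSO for no effect and medium-only wells lacking cells for full effect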
PPC1 cytotox = kills PPC-1 cells. shares compounds with PPC-1+TRAIL kill. PPC-1 viability, ATPlite luminescence, overnight. cytotoxicity, % at 5 µM. 1,200 tested, 50% active. AID 1447;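 active = reconfirmed compounds whose average cytotoxicity reaches 50% or more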;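 also: 0% = DMSO-treated cells and 100% = wells holding medium but no cells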
* = called active by the depositor; x = no result given. The list is not random: actives were taken first. Their share in the collection is about 2.2%.

SMILES	TRAIL sens C8	KKLEB cytotox	CF NFkB block	iPSC survival up	HIF-2a inh	PPC-1+TRAIL kill	PPC1 cytotox
Cc1ccc(CNc2nc3ccccc3s2)s1	78*	-42	2	-3	13	75*	75*
O=C(Cc1cccc([N+](=O)[O-])c1)Nc1ccc(C(=O)N2CCCCC2)cc1	5	-18	22	5	-9	x	x
COc1cccc(OCc2cc(C(=O)N3CCN(C)C(c4ccccc4)C3)no2)c1 (configuration not stated)	9	17	3	1	-148	x	x
COc1ccc(C(=O)/C(=C/N(C)C)S(=O)(=O)c2ccccc2)cc1	33	9	3	1	-201	-17	-44
O=S(=O)(NCCCCCNS(=O)(=O)c1ccc(F)cc1)c1ccc(F)cc1	3	2	3	-1	21	-6	-8
OCCCNc1cc(-c2ccccc2)nc2cc(-c3ccc(F)cc3)nn12	15	8	-16	1	-23	x	x
O=C(N/N=C/c1ccc(C(F)(F)F)cc1)c1ccc(O)cc1	23	1	-7	-1	-112	26	x
CCCCOc1ccc(-c2cc(C(=O)NNC(=S)NCC)c3ccccc3n2)cc1	87*	-89*	67*	-6	-44	90*	90*
CCOCc1nnc(NC(=O)C2CC(=O)N(C3CCCC3)C2)s1 (configuration not stated)	-6	3	18	-1	3	x	x
Cc1ccnc(NC(=O)c2ccc3c(c2)OCO3)c1	77*	-6	1	-1	-88	75*	74*
Cc1cc(C(=O)COC(=O)c2cccnc2Cl)c(C)n1CC1CCCO1 (configuration not stated)	16	-18	-4	-1	-13	79*	77*
c1ccc(-c2ccc(-c3nc(-c4ccccn4)no3)cc2)cc1	90*	-78*	-36	-6	83*	90*	90*
CCCc1ccc(C(=O)NC(=O)c2ccccc2O)cc1	74*	-7	-7	-1	-195	61*	61*
O=C(Nc1ccc(F)c(F)c1)C1CCN(S(=O)(=O)c2cccs2)CC1	-22	-2	-1	1	9	x	x
O=C(Nc1cnc2ccccn2c1=O)c1ccc(Cl)cc1Cl	62*	-1	-7	-2	-14	37	48
CN(C)c1ccc(NC2=C(Cl)C(=O)c3ccccc3C2=O)cc1	70*	-82*	80*	-5	96*	35	40
CS(=O)(=O)c1ccc2nc(NC(=O)c3cccs3)sc2c1	81*	-27	23	-3	-25	75*	76*
COc1cc(-c2[nH]nc3c2C(c2ccoc2)C(C#N)=C(N)O3)cc(OC)c1OC (configuration not stated)	7	-6	-22	11	-8	13	20
COc1ccc(CNc2nc3ccccc3s2)cc1OC	2	5	-18	0	-231	x	x
CC(NC(=O)CCCCCNC(=O)N1CCn2c1nc1ccccc12)c1ccccc1 (configuration not stated)	-5	12	-15	0	9	x	x
CCOC(=O)Cc1csc(NC(=O)/C=C/c2ccc(OC)cc2)n1	72*	-9	-8	-4	-69	56*	56*
CCCCCCCCO	-6	0	8	-1	0	x	x
CCCc1nnc(NC(=O)CCC(=O)NC2CCCC2)s1	-6	13	1	0	9	x	x
O=C(/C=C/Nc1ccccc1Br)c1ccccn1	93*	-4	4	-6	85*	92*	93*
CN(Cc1cnccn1)C(=O)CC1C(=O)NCCN1Cc1c(F)cccc1Cl (configuration not stated)	-2	6	19	1	13	16	x
SMILES	TRAIL sens C8	KKLEB cytotox	CF NFkB block	iPSC survival up	HIF-2a inh	PPC-1+TRAIL kill	PPC1 cytotox
O=[N+]([O-])c1ccc(NCCCNS(=O)(=O)c2ccccc2)cc1	0	10	-31	-2	-4	0	x
COc1ccccc1C(=O)Nc1ccc(N2CCN(C(C)=O)CC2)cc1	3	1	-4	-2	-7	15	x
Cc1ccccc1NC(=O)c1ccc(N/N=C/c2ccccc2O)c([N+](=O)[O-])c1	41	-10	3	-1	8	12	x
Cc1ccc(-n2nnc(-c3nccs3)n2)cc1	87*	-52*	-2	-3	51*	82*	82*
Cc1cc(C)c2c(N)c(C(=O)Nc3ncc(C)s3)sc2n1	94*	-69*	-4	-7	87*	96*	96*
O=C(Nc1nc2ccc([N+](=O)[O-])cc2s1)c1ccco1	x	x	x	x	x	26	34
CC(=O)NCCc1nc2cc(NC(=O)c3ccc([N+](=O)[O-])cc3)ccc2n1C	-4	4	-25	-1	-106	x	x
Cc1cc(SCC(=O)NC2(C#N)CCCCC2)nc2c(C)cccc12	-5	6	12	0	7	x	x
Cc1occc1C(=O)Nc1ccccc1C#N	9	6	8	0	-2	x	x
Cc1ccc(-c2ccc(NC(=O)C3C4C=CC(C4)C3C(=O)O)cc2)o1 (configuration not stated)	3	-8	-4	-2	-211	8	17
CCC(=O)Nc1cc2nn(-c3ccccc3)nc2cc1Cl	64*	-24	6	-4	-147	60*	60*
COc1ccc2c(c1)[nH]c(=O)c1sc3ccccc3c12	10	5	-16	0	-8	18	x
COc1cc(SC)ccc1C(=O)Nc1ccc(Cl)cn1	90*	-69*	-17	-2	53*	87*	87*
CCCN(CC(=O)Nc1ccc(F)c(F)c1F)C(=O)C1=COCCO1	-9	10	-8	1	6	x	x
O=C(Nc1nc(-c2ccc(F)c(F)c2)cs1)c1ccc(OCC2CCCO2)cc1 (configuration not stated)	36	-30	37	0	-11	20	x
Cc1ccc(/C=C2\SC(=O)N(CCNC(=O)C3CSC4(C)CCC(=O)N34)C2=O)cc1 (configuration not stated)	-6	-11	0	0	-121	x	x
C/C(=N\Nc1cccc2cccnc12)c1ccccn1	75*	-30	-26	-1	-50	48	44
O=C(COc1ccc(F)cc1Cl)Nc1ccc(S(=O)(=O)Nc2nccs2)cc1	2	7	-18	0	-89	x	x
Nc1nc(CSCc2ccccc2)nc(N2CCOCC2)n1	2	-1	-1	-1	-119	-1	4
COc1ccc(/C=C(\NC(=O)c2ccc(C)cc2)C(=O)NCCCN2CCOCC2)cc1OC	-2	9	-5	0	10	x	x
CC12C=CC(=O)C=C1CCC1C3CCC(O)(C(=O)CO)C3(C)CC3OC312 (configuration not stated)	-7	10	-3	-1	24	2	x
O=C(NCc1cccs1)c1cccc2c(-c3ccc(F)c(F)c3)coc12	0	4	-23	0	-93	x	x
